# Results reported in article PMC7862700, “An all-to-all approach to the identification of sequence-specific readers for epigenetic DNA modifications on cytosine”.
# Experiments:
# Assay in all cases: DAPPL (digital affinity profiling via proximity ligation, sequencing); 10 mM Tris-HCl pH 7.5, 50 mM NaCl, 1 mM DTT, 4% glycerol, room temperature, 30 min; GST-TFs on glutathione beads, 16-mer random dsDNA library, 0.1% formaldehyde crosslink after washing; high values mean tight binding
# Settings in all cases: protein: recombinant; tags: N-terminal GST; dsDNA, one strand shown
# [1] = target: T1, FLI1 (Homo sapiens, UniProt Q01543 1-452)
# T1 sequence: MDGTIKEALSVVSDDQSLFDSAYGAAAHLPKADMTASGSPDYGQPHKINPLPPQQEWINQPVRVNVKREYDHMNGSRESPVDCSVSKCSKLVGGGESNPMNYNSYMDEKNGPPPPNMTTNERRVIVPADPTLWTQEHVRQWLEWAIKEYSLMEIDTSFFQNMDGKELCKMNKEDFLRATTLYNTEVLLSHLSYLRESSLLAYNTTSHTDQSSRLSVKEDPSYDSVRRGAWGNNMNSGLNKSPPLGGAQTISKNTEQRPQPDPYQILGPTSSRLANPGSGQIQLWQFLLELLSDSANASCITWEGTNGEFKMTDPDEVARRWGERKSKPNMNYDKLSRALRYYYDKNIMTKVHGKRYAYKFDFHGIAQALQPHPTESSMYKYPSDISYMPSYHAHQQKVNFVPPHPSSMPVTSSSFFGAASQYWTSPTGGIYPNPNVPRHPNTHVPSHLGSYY
# Procedure, shortened: (§1)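 Human transcription factors carrying a GST fusion were produced in yeast, bound to glutathione beads, tagged with DNA barcodes and pooled together with a tag-only sample. Each pool was held with 200 nmole of a random double-stranded 16-mer DNA library in Tris/NaCl/DTT/glycerol buffer for 30 min at room temperature, then washed, crosslinked in 0.1% formaldehyde, proximity-ligated with BsaI/T4 ligase (1 h, 37 °C), PCR-amplified and sequenced on an Illumina NextSeq500. Binding signal is the read frequency of each hexamer for a given factor divided by its frequency in the tag-only sample.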
# [2] = target: T2, ELK1 (Homo sapiens, UniProt P19419 1-428)
# T2 sequence: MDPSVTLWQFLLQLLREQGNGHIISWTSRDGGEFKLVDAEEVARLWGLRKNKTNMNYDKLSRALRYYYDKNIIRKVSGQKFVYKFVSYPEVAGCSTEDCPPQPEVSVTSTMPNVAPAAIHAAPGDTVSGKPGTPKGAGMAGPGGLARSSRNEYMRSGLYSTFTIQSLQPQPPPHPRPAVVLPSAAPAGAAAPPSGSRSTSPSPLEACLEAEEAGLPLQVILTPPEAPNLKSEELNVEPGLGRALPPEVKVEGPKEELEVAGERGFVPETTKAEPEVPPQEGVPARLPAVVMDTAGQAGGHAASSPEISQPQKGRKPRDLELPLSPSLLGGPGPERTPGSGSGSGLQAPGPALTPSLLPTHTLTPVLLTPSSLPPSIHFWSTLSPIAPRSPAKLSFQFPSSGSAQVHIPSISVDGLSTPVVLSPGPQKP
# Procedure, shortened: as §1
# [3] = target: T3, GABPA (Homo sapiens, UniProt Q06546 1-454)
# T3 sequence: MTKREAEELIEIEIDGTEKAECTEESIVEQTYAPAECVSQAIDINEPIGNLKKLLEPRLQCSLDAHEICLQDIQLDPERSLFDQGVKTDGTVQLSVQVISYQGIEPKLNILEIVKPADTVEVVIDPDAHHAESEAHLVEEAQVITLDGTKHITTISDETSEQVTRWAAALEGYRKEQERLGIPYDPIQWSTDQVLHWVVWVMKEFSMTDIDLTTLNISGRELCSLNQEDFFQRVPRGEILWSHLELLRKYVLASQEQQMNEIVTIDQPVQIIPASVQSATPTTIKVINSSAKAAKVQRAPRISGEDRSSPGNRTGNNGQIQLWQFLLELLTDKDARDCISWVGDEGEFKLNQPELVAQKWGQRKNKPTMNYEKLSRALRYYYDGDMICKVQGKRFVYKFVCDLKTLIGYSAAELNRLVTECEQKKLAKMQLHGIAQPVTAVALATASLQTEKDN
# Procedure, shortened: as §1
# [4] = target: T4, ERG (Homo sapiens, UniProt P11308 1-479)
# T4 sequence: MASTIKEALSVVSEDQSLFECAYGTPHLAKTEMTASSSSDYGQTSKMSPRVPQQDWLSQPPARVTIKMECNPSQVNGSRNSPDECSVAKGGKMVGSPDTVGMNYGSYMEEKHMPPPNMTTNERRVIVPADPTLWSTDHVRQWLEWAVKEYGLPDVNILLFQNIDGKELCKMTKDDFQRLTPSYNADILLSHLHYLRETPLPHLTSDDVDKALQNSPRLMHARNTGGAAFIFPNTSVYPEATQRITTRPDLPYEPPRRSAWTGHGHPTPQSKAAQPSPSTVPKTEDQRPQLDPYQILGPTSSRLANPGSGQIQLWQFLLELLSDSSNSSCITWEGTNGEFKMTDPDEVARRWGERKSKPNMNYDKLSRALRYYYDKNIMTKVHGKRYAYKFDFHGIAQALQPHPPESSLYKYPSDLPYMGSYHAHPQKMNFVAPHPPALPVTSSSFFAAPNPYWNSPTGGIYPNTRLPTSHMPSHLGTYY
# Procedure, shortened: as §1
# [5] = target: T5, EHF (Homo sapiens, UniProt Q9NZC4 1-300)
# T5 sequence: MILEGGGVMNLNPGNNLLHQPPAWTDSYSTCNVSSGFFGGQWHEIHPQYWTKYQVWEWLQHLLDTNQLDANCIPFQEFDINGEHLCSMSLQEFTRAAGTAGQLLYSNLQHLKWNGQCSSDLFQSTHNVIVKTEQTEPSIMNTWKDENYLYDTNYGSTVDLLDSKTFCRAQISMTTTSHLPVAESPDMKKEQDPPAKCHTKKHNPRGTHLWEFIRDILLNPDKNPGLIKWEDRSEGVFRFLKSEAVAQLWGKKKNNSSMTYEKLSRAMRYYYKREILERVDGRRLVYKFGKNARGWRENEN
# Procedure, shortened: as §1
# [6] = target: SPI1 (Homo sapiens, UniProt P17947 1-270)
# Procedure, shortened: as §1
# [7] = target: SPIB (Homo sapiens, UniProt Q01892 1-262)
# Procedure, shortened: as §1
# [8] = target: T6, FEV (Homo sapiens, UniProt Q99581 1-238)
# T6 sequence: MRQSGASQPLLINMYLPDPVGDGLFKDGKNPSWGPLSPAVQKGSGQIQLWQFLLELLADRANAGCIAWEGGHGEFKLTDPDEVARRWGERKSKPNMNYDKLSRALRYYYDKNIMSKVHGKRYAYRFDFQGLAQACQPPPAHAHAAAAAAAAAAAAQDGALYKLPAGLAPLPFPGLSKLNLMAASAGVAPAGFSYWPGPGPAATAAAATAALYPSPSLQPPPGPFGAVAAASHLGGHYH
# Procedure, shortened: as §1
# [9] = target: ETV5 (Homo sapiens, UniProt P41161 1-510)
# Procedure, shortened: as §1
# [10] = target: T7, SPIC (Homo sapiens, UniProt Q8N5J4 1-248)
# T7 sequence: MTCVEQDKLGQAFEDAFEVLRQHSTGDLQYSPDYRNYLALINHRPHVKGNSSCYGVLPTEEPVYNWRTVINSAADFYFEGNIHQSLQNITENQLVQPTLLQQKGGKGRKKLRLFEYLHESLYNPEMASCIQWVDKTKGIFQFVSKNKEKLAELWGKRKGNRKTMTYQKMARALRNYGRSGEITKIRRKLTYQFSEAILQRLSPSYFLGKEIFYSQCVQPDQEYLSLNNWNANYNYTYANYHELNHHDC
# Procedure, shortened: as §1
# [11] = target: ELF4 (Homo sapiens, UniProt Q99607 1-663)
# Procedure, shortened: as §1
# [12] = target: ETV1 (Homo sapiens, UniProt P50549 1-477)
# Procedure, shortened: as §1
# [13] = target: T8, ERF (Homo sapiens, UniProt P50548 1-548)
# T8 sequence: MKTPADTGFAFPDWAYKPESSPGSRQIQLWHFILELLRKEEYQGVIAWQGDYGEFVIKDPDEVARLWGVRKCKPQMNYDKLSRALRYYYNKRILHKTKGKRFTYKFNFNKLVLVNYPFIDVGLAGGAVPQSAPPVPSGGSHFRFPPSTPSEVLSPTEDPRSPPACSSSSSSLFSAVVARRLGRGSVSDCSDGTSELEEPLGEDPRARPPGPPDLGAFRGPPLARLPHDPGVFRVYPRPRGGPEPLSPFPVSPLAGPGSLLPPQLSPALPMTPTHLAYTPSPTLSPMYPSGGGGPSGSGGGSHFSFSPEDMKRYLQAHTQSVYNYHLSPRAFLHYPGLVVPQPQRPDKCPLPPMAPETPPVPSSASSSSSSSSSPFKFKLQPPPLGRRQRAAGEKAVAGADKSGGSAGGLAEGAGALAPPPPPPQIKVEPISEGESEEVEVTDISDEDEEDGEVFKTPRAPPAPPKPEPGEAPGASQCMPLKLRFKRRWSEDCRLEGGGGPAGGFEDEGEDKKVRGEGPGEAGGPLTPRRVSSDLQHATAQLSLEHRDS
# Procedure, shortened: as §1
# [14] = target: T9, ETV3L (Homo sapiens, UniProt Q6ZN32 1-361)
# T9 sequence: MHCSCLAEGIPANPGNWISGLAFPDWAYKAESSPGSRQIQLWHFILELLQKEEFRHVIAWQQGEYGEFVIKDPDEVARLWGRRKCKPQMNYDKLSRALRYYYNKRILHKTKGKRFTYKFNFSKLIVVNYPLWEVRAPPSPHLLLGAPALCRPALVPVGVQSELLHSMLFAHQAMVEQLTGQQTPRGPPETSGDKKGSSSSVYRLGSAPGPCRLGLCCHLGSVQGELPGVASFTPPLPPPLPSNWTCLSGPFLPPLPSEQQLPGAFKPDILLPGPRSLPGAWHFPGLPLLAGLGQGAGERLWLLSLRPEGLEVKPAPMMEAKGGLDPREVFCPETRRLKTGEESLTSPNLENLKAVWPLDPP
# Procedure, shortened: as §1
# [15] = target: T10, ETS2 (Homo sapiens, UniProt P15036 1-469)
# T10 sequence: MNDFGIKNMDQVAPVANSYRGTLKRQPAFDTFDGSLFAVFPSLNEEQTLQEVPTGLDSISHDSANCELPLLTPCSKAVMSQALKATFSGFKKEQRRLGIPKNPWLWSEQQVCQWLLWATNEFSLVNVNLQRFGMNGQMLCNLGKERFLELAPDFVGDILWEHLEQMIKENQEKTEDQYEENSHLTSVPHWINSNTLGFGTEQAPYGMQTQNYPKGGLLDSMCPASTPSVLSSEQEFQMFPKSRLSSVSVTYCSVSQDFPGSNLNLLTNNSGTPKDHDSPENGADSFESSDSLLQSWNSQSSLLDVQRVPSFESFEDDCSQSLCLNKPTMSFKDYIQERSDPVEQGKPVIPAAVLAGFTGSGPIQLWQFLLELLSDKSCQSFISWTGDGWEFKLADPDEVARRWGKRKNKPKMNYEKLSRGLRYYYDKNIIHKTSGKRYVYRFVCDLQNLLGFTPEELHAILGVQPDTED
# Procedure, shortened: as §1
# [16] = target: T11, SPDEF (Homo sapiens, UniProt O95238 1-335)
# T11 sequence: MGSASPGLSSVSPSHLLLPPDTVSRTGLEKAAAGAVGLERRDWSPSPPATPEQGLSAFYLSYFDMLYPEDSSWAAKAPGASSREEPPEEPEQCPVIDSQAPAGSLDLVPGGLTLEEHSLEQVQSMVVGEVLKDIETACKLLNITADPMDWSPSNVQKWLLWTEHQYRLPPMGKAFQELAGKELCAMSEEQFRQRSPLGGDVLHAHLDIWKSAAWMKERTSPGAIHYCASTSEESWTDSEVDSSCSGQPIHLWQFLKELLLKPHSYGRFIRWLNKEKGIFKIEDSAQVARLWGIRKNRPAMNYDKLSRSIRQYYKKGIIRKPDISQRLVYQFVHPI
# Procedure, shortened: as §1
# [17] = target: T12, ETV3 (Homo sapiens, UniProt P41162-2 1-143)
# T12 sequence: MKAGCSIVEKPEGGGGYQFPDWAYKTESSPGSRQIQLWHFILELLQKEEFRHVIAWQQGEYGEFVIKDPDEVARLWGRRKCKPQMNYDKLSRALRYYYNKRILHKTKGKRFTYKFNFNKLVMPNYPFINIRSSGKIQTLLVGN
# Procedure, shortened: as §1
# Chain of ETV1 (P50549 whole entry): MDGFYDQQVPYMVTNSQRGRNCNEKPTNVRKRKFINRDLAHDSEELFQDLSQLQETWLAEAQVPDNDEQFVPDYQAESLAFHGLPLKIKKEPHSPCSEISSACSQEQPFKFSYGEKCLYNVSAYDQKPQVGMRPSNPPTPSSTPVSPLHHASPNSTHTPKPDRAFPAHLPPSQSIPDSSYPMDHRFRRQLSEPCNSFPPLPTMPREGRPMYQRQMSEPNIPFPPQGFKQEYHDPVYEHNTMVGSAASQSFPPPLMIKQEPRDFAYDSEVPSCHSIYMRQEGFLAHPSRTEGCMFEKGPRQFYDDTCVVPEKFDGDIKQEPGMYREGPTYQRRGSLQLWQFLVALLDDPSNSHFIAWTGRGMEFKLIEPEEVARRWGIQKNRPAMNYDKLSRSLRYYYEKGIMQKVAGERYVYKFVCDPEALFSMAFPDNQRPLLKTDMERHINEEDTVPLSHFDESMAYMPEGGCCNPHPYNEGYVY
# Chain of SPIB (Q01892 whole entry): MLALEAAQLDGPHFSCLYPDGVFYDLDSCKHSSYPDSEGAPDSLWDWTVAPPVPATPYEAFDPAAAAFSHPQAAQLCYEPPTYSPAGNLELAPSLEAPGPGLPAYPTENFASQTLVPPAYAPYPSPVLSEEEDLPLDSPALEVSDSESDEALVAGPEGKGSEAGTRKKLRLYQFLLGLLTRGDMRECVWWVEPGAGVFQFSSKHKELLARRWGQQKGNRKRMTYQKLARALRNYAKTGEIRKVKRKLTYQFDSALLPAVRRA
# Chain of ELF4 (Q99607 whole entry): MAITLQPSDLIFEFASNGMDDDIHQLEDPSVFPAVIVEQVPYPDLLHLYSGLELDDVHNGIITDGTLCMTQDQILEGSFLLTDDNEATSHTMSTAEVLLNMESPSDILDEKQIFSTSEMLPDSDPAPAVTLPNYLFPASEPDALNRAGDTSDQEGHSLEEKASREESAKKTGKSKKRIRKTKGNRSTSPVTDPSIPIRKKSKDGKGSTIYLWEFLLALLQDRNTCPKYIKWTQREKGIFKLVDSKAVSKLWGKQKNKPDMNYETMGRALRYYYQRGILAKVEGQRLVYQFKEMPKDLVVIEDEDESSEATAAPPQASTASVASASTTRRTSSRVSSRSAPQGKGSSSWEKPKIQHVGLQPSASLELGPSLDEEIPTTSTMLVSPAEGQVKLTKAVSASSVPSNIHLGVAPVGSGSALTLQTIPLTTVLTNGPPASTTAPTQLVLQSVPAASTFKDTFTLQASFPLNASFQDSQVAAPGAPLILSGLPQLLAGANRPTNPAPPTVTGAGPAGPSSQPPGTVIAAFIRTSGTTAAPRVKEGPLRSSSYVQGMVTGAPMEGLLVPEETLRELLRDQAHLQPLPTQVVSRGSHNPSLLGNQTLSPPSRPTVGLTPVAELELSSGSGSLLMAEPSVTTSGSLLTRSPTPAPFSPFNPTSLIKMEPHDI
# Chain of ETV5 (P41161 whole entry): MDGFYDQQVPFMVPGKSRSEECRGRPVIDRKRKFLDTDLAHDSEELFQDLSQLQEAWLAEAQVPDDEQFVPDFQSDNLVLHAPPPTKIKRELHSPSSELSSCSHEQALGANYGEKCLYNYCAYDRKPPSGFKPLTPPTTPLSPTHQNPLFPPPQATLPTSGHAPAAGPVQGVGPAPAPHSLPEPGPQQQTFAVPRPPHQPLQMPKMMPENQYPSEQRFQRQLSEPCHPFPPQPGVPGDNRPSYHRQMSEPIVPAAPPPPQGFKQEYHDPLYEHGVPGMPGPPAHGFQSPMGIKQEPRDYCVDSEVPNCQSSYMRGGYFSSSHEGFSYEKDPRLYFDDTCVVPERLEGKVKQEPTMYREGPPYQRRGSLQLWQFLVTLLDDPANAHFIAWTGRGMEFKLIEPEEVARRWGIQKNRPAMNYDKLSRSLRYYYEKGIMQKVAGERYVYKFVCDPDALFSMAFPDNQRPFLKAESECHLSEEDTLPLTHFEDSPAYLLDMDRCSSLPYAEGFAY
sequence,measurement,setting,value
TGGTGC,binding signal,[1],"1.12 fold enrichment (6-mer frequency, TF over GST control)"
same,binding signal,[2],"1.14 fold enrichment (6-mer frequency, TF over GST control)"
same,binding signal,[3],"1.1 fold enrichment (6-mer frequency, TF over GST control)"
same,binding signal,[4],"1.16 fold enrichment (6-mer frequency, TF over GST control)"
same,binding signal,[5],"1.15 fold enrichment (6-mer frequency, TF over GST control)"
same,binding signal,[6],"1.12 fold enrichment (6-mer frequency, TF over GST control)"
same,binding signal,[7],"1.06 fold enrichment (6-mer frequency, TF over GST control)"
same,binding signal,[8],"1 fold enrichment (6-mer frequency, TF over GST control)"
same,binding signal,[9],"1.1 fold enrichment (6-mer frequency, TF over GST control)"
same,binding signal,[10],"1.14 fold enrichment (6-mer frequency, TF over GST control)"
same,binding signal,[11],"1.07 fold enrichment (6-mer frequency, TF over GST control)"
same,binding signal,[12],"1.06 fold enrichment (6-mer frequency, TF over GST control)"
same,binding signal,[13],"1.11 fold enrichment (6-mer frequency, TF over GST control)"
same,binding signal,[14],"1.05 fold enrichment (6-mer frequency, TF over GST control)"
same,binding signal,[15],"1.01 fold enrichment (6-mer frequency, TF over GST control)"
same,binding signal,[16],"1.19 fold enrichment (6-mer frequency, TF over GST control)"
same,binding signal,[17],"1.17 fold enrichment (6-mer frequency, TF over GST control)"
